Assay results from PMC5540273 (PLoS ONE, 2017).

Each compound was assayed on DAPK3. Conditions: concentration: 1 μM,replicates: in singlicate; n = 1.
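Also: KINOMEscan kinase panel screen.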

| SMILES | %Inh [%] |
| --- | --- |
| Cc1occc1-c1nc(N)c(OC[C@@H](N)Cc2c[nH]c3ccccc23)cc1-c1cc2c(C)n[nH]c2cn1 [GSK1660450] | 59 |
| Cc1n[nH]c2ccc(-c3cc(OC[C@@H](N)Cc4ccccc4)cnc3-c3ccoc3)cc12.O=C(O)C(F)(F)F.O=C(O)C(F)(F)F [GSK507358] | 13 |
| Cc1ccc(-n2nc(C(C)(C)C)cc2NC(=O)Nc2ccc(OCCN3CCOCC3)c3ccccc23)cc1 [GW839464] | 20 |
| COc1ccc(C[C@@H](CN)NC(=O)c2cc(Br)c(-c3ccnc4[nH]ccc34)s2)cc1.Cl.Cl [GSK1389063] | 18 |
| O=C(NCCNc1ccnc(NCc2ccc(F)cc2)n1)c1cc2ccccc2s1 [GSK1379944] | 81 |
| CCN(CC)CCOc1ccc(Nc2ncc3cc(-c4c(Cl)cccc4Cl)c(=O)n(C)c3n2)cc1 [SB-601273] | 10 |
| CN(C)CCOc1ccc(-c2cc(-c3c[nH]nc3-c3ccccn3)ccn2)cc1 [GW835314] | 0 |
| Cl.Cl.NC[C@H](Cc1ccc(C(F)(F)F)cc1)NC(=O)c1cc(Br)c(-c2ccnc3[nH]ccc23)s1 [GSK1487252] | 6 |
| CNC(=O)c1ccccc1Sc1ccc2c(/C=C/c3ccccn3)n[nH]c2c1 | 0 |
| CN(C)CC(O)COc1ccc(Nc2nccc(-c3cnn4nc(N5CCOCC5)ccc34)n2)cc1 (centres unmarked) [GW767488] | 68 |
| Cl.Cl.NC[C@H](CC1CCCCC1)NC(=O)c1cc(Br)c(-c2ccnc3[nH]ccc23)s1 [GSK1581427] | 19 |
| Cc1ccc2c(-c3ccncc3)c(-c3ccc(F)cc3)nn2c1.Cl [GW461484] | 5 |
| O=C(NCCCN1CCOC1=O)c1cnc(NCc2cc(Cl)ccc2Cl)nc1NC1CCCC1 | 12 |
| CC(C)N1C(=O)Cc2cc(Nc3ncc(C(F)(F)F)c(NCc4cccc(S(C)(=O)=O)c4)n3)ccc21 | 20 |

These compounds were tested on T1, DCAMKL1. Conditions: concentration: 1 μM,replicates: in singlicate; n = 1.
T1 construct: gene DCLK1

| SMILES | %Inh [%] |
| --- | --- |
| C[C@@H]1CCN(C(=O)CC#N)C[C@@H]1N(C)c1ncnc2[nH]ccc12 | 0 |
| CC(C)Nc1cc(-c2ccc3c(N)n[nH]c3c2)nc(N)n1 [GSK2221681] | 7 |
| CCN(CC)CCCCNc1ncc2cc(-c3c(Cl)cccc3Cl)c(NC(=O)NC(C)(C)C)nc2n1 | 11 |
| Cl.Oc1cc(-c2nc(-c3ccccc3)[nH]c2-c2ccncc2)ccc1Cl [SB-386023] | 34 |
| C[C@H]1Oc2cc(cnc2N)-c2c(nn(C)c2C#N)CN(C)C(=O)c2ccc(F)cc21 | 88 |
| Cl.Cl.Nc1nc(-c2ccc3c(N)n[nH]c3c2)cc(N2CCCC(NC(=O)c3ccccc3)C2)n1 (centres unmarked) [GSK2286775] | 15 |
| Cc1cc2cn[nH]c2cc1-c1cccc2c(N)c(C(N)=O)nnc12 | 71 |
| CCn1c(-c2nonc2N)nc2c(C#CC(C)(C)O)nc(OCCN)cc21.Cl.Cl [GSK902056] | 0 |
| C=CC(=O)Nc1cc2c(Nc3ccc(F)c(Cl)c3)ncnc2cc1OCCCN1CCOCC1 [GW781483] | 15 |
| Nc1nc(Nc2ccccc2)cc(-c2ccc3c(N)n[nH]c3c2)n1 [GSK2225749] | 12 |
| Cc1cc(C(=O)Nc2ccc(Oc3ccc4nc(NC(=O)C5CC5)cn4n3)cc2)nn1-c1ccccc1 | 12 |
| C[C@@H](Oc1cc(-c2cnn(C3CCNCC3)c2)cnc1N)c1c(Cl)ccc(F)c1Cl | 88 |
| NC(=O)c1cc(-c2ccccc2)cc2c(C3CCNCC3)c[nH]c12 [GSK301362] | 14 |
| Cc1occc1-c1nc(N)c(OC[C@@H](N)Cc2c[nH]c3ccccc23)cc1-c1cc2c(C)n[nH]c2cn1 [GSK1660450] | 24 |
| Cc1n[nH]c2ccc(-c3cc(OC[C@@H](N)Cc4ccccc4)cnc3-c3ccoc3)cc12.O=C(O)C(F)(F)F.O=C(O)C(F)(F)F [GSK507358] | 0 |
| Cc1ccc(-n2nc(C(C)(C)C)cc2NC(=O)Nc2ccc(OCCN3CCOCC3)c3ccccc23)cc1 [GW839464] | 21 |
| COc1ccc(C[C@@H](CN)NC(=O)c2cc(Br)c(-c3ccnc4[nH]ccc34)s2)cc1.Cl.Cl [GSK1389063] | 64 |
| O=C(NCCNc1ccnc(NCc2ccc(F)cc2)n1)c1cc2ccccc2s1 [GSK1379944] | 1 |
| CCN(CC)CCOc1ccc(Nc2ncc3cc(-c4c(Cl)cccc4Cl)c(=O)n(C)c3n2)cc1 [SB-601273] | 24 |
| CN(C)CCOc1ccc(-c2cc(-c3c[nH]nc3-c3ccccn3)ccn2)cc1 [GW835314] | 0 |
| Cl.Cl.NC[C@H](Cc1ccc(C(F)(F)F)cc1)NC(=O)c1cc(Br)c(-c2ccnc3[nH]ccc23)s1 [GSK1487252] | 17 |
| CNC(=O)c1ccccc1Sc1ccc2c(/C=C/c3ccccn3)n[nH]c2c1 | 31 |
| CN(C)CC(O)COc1ccc(Nc2nccc(-c3cnn4nc(N5CCOCC5)ccc34)n2)cc1 (centres unmarked) [GW767488] | 72 |
| Cl.Cl.NC[C@H](CC1CCCCC1)NC(=O)c1cc(Br)c(-c2ccnc3[nH]ccc23)s1 [GSK1581427] | 16 |
| Cc1ccc2c(-c3ccncc3)c(-c3ccc(F)cc3)nn2c1.Cl [GW461484] | 0 |
| O=C(NCCCN1CCOC1=O)c1cnc(NCc2cc(Cl)ccc2Cl)nc1NC1CCCC1 | 28 |
| CC(C)N1C(=O)Cc2cc(Nc3ncc(C(F)(F)F)c(NCc4cccc(S(C)(=O)=O)c4)n3)ccc21 | 30 |
